# Screening results from PubChem.
# D2 ag-1: D2 dopamine receptor (human) agonism. activation, % at 2 µM. AID 485358. HEK293 T-REx D2 cells, calcium flux agonist mode. 0.53% of 340,000 active;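 active means activation over 3 SD above normal in the single-dose calcium agonist read, cut at about 30% in these data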; further: 0% is about no effect
# Target sequence (P14416 whole entry, looked up): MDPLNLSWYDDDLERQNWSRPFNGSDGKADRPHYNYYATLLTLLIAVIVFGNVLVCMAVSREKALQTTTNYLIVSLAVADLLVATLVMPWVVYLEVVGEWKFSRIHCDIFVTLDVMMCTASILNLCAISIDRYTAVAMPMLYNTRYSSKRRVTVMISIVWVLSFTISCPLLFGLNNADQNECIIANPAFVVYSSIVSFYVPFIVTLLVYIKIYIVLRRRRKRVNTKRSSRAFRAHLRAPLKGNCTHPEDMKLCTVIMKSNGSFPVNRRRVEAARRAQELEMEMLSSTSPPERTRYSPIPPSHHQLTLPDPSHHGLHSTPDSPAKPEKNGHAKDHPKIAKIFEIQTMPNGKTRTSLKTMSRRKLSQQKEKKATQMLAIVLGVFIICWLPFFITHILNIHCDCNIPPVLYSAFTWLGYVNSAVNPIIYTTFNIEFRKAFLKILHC
#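 Calcium-flux readout, 1 cycle/sec over 180 s following compound pin transfer, in inducible HEK293 Trex D2 cells (force-coupled); dopamine controls included. Positive calcium responses during this window marked compounds as potential agonists.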
# D2 ag-2: agonists of human D2 dopamine receptor (beta-arrestin) | P14416 | DiscoveRx PathHunter D2 beta-arrestin, luminescence, 90 min; 100% = 57 uM dopamine signal | activation, % (concentration not given with the values) | 0.084% of 360,000 active | AID 624465; in the data active means activation above about 40%; inconclusive means between about 15% and that limit
#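 DiscoveRx PathHunter D2 beta-arrestin cells (2,100/well) attached overnight, then compound-stimulated 90 min at 37 C in HBSS/10 mM HEPES/0.1% Tween-20 buffer; beta-galactosidase complementation read by luminescence after 1 h at ambient temperature. Dopamine 57 uM final (EC100) as control.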
# D2 PAM-1: positively modulates the human D2 dopamine receptor allosterically. P14416. HEK293 T-REx D2, calcium flux, EC20 dopamine potentiation. potentiation, % at 10 µM. 0.34% of 340,000 active. AID 485347;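 active means potentiation over 3 SD above the plate norm, cut at about 30% in these data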; further: 0% is about no effect
#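 Primary screen. Calcium kinetics in induced HEK293 T-REx D2 cells: compound pre-addition 180 s, EC20 dopamine, 180 s more.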
# D2 PAM-2: potentiates the human D2 dopamine receptor allosterically; 0.23% of 360,000 active; potentiation, % (test concentration not listed); P14416; DiscoveRx D2 beta-arrestin cells, luminescence, 90 min; 100% = 57 uM dopamine signal; AID 624464; in the data active means potentiation above about 50%; inconclusive means mostly about 30% to 49%
#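 PathHunter D2 cells, attached overnight at 37 deg C, received compound in DMSO plus dopamine at EC20 (50 nM final) for 90 min at 37 deg C. Beta-arrestin recruitment was read as luminescence after 1 h with detection reagent at ambient temperature.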
# D2 antag: D2 dopamine receptor (human) antagonism. P14416. HEK293 TREx D2 cells, calcium flux, dopamine EC80. inhibition, % at 10 µM. 2% of 340,000 active. AID 485344; in the data active means inhibition above about 30%; inactive means below that, where a call was filed; further: 0% is about no effect
#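 Cells plated overnight at 30 C with tetracycline; no-wash calcium dye, 30–90 min RT; 10 s baseline; compound pinned; 180 s read; EC80 dopamine added; another 180 s read.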
# * = called active by the depositor; ? = inconclusive; nt = not tested or not shown; ! = a repeat was not active. Compounds with a hit are over-represented: about 2.4% of the library has one in this group of screens.
SMILES,D2 ag-1,D2 ag-2,D2 PAM-1,D2 PAM-2,D2 antag
CCOc1ccc(CN(C)c2nc(-c3cccnc3)nc3ccccc23)cc1OC,0.1,-0.1,-13.6,-6.1,36.0*
Cc1cccc(CNC(=O)CN2C(=O)CSc3c2c(C)nn3-c2ccccc2)c1,0.8,nt,3.5,nt,nt
COc1cccc(C(=O)NCC2OCCc3ccccc32)c1 (stereo not drawn),0.4,nt,1.9,nt,nt
Cc1ccnn2cc3c(=O)n(C)c(=O)n(C)c3c12,-2.0,nt,30.6*,nt,11.4
COc1ccc(N2CCN(CC(=O)N3N=CCC3c3ccccc3)CC2)cc1 (stereo not drawn),0.1,0.2,-3.0,-3.2,12.7
c1ccc2c(c1)nc1n2CC2CON(C3CCCCC3)C12 (stereo not drawn),0.1,-2.5,-4.3,-13.0,37.0*
COc1ccc(Cl)cc1NC(=O)C(OC)c1ccccc1 (stereo not drawn),-0.4,-2.6,9.8,-22.9,30.0*
CCc1ccccc1NC(=O)CN1C(=O)COc2ccc(S(=O)(=O)Nc3ccccc3)cc21,0.4,nt,0.2,nt,nt
Cc1ccccc1C(=O)NC(=S)Nc1ccccc1C(F)(F)F,1.4,-2.3,6.8,0.4,50.4*
CCOc1ccc(CC(=O)OCN2C(=O)c3ccccc3C2=O)cc1,-1.3,0.3,30.3*,-12.4,1.9
CC(C)c1cccc(C(C)C)c1OC(=O)[C@H]1OC(C(C)(C)C)=C[C@@H]1c1ccccc1,-0.2,-2.3,-2.3,-9.4,4.8
Cc1ccc(C)c(NC(=O)Cn2nc(C)c3nn(-c4ccc(Cl)cc4)c(C)c3c2=O)c1,-0.5,nt,-5.9,nt,nt
O=C(NCCN1C(=O)S/C(=C\c2ccccc2)C1=O)C1CCN(S(=O)(=O)c2cccs2)CC1,1.3,-2.3,-10.5,-9.0,33.4*
CCN(CC(=O)Nc1ccccc1C(F)(F)F)C(=O)c1ccc2c(=O)n3c(nc2c1)CCC3,1.2,0.7,8.2,2.0,-6.1
CC(=O)Nc1ccc(Nc2nc3ccc(C)cc3n3nnnc23)cc1,0.5,nt,6.4,nt,nt
CCNc1nc(N)c(C(=C(C#N)C#N)c2ccccc2)s1,-1.2,-2.6,-17.6,-39.1,45.3*
S=C(Nc1ccccc1)NC1CCN(Cc2ccccc2)CC1,1.4,-4.2,-26.9,-39.5,92.1*
CCc1ccc(NC(=O)N(Cc2cn(CC)c3ccccc23)C2CCCCC2)cc1,0.1,nt,-7.3,nt,nt
Cc1noc(C)c1C(=O)OCC(=O)NC1CC1,0.1,-0.1,6.4,-4.1,-4.1
Cc1ccc(-c2nnn(CC(=O)NCCc3ccc4c(c3)OCO4)n2)cc1,2.2,-0.6,-1.1,-1.5,30.9*
COc1cccc(C(=O)Nc2ccc(-c3cn4cccnc4n3)cc2)c1OC,-0.7,nt,-1.7,nt,nt
O=C1C2CCCN2C(c2cccc(Br)c2)N1c1ccc(F)cc1 (stereo not drawn),-1.1,0.1,-5.5,-2.3,37.7*
Cc1ccc(NCc2cccn2-c2nnc(N3CCC(C(=O)NCc4ccc(F)cc4)CC3)s2)cc1,-0.4,nt,-2.0,nt,nt
OC(CNCCc1ccc(C(F)(F)F)cc1)COC(c1ccccc1)c1ccccc1 (stereo not drawn),7.1,-2.8,-5.4,-9.6,31.0*
CCOC(=O)c1ccc(N(C(=O)c2ccco2)C(C(=O)NC2CCCC2)c2ccncc2)cc1 (stereo not drawn),-0.5,3.1,5.4,6.1,35.8*
SMILES,D2 ag-1,D2 ag-2,D2 PAM-1,D2 PAM-2,D2 antag
CN(CC(=O)NCCc1ccccc1)S(=O)(=O)c1cccs1,-0.3,-4.8,-8.5,-5.2,10.7
O=C1NC(NS(=O)(=O)c2ccccc2)(C(F)(F)F)C(=O)N1c1ccc(F)cc1 (stereo not drawn),-1.0,-4.6,5.1,-3.4,32.9*
Cc1ccc(N2CCN(c3nc4ccc(C)cc4n4nnnc34)CC2)c(C)c1,0.5,nt,nt,nt,nt
CCOC(=O)C1CCCN(CCCc2ccccc2)C1 (stereo not drawn),1.2,-3.2,-22.4,-10.8,70.0*!
CN(C)c1ccc(/C=C(\C#N)c2nc(-c3ccc(Cl)c(Cl)c3)cs2)cc1,1.0,nt,-1.8,nt,nt
Cc1ccc(S(=O)(=O)N(C)c2ccccc2)cc1,0.5,-4.1,-3.8,3.5,-0.6
Cc1ccc(NC(=O)CN2C(=O)COc3ccc(S(=O)(=O)NC4CCCC4)cc32)cc1Cl,0.7,nt,-13.5,nt,nt
COc1cccc(C2/C(=C(\O)c3ccc4c(c3)OCCO4)C(=O)C(=O)N2Cc2cccnc2)c1 (stereo not drawn),-0.1,-2.9,-10.5,-5.4,30.9*
CC1CCCC(C)N1C(=O)Cn1cc(/C=C2/C(=O)Nc3ccccc32)c2ccccc21 (stereo not drawn),1.2,-7.8,-1.2,-7.9,32.3*
CCOc1ccc(CCNC(=O)CN2C(=O)COc3ccc(S(=O)(=O)N(CC)CC)cc32)cc1,nt,nt,8.4,nt,nt
CCCn1c2ccccc2c2cnn(CC(=O)NC3CCCC(C)C3C)c(=O)c21 (stereo not drawn),-0.3,-0.2,-4.6,4.2,34.8*
O=C(NCCc1ccc(Cl)cc1)C1CCN(S(=O)(=O)c2cccs2)CC1,0.2,-3.4,-4.0,-4.6,16.3
COc1ccc(NC(=O)c2ccc(-c3ccccc3Cl)o2)cc1,-1.2,-3.2,-16.5,-24.9,41.8*
CCN(CC(=O)NCc1ccc(Cl)cc1)C(=O)COc1cccc(Cl)c1,0.7,-6.4,-9.0,-62.1,33.1*
CC(=O)c1ccc(OCC(=O)NC2CCCCCC2)cc1,0.0,-1.2,30.8*,3.7,-2.9
C=C(C)[C@@H]1CC[C@]2(C(=O)O)CC[C@]3(C)[C@H](CC[C@@H]4[C@@]5(C)CC[C@H](O)C(C)(C)[C@@H]5CC[C@]43C)[C@@H]12,0.3,0.6,5.0,3.3,36.4*
COc1ccc(N2CCN(Cc3nc(N)nc(Nc4ccccc4OC)n3)CC2)cc1,-0.2,-4.2,8.8,-4.5,7.7
COc1ccc(C2CC(C(F)(F)F)n3nc(C(=O)N(C)Cc4cn(C)nc4C)c(Cl)c3N2)cc1 (stereo not drawn),-0.6,0.2,33.6*,-10.1,-0.7
CC(C)OCCCNC(=O)c1ccc2c(c1)S(=O)(=O)c1ccccc1C2=O,0.0,1.4,3.6,72.0*,19.2
O=C1C(=O)N(Cc2cccnc2)C(c2cccc([N+](=O)[O-])c2)/C1=C(\O)c1ccc2c(c1)OCCO2 (stereo not drawn),1.1,2.1,2.2,-5.9,2.4
Cc1ccccc1NC(=O)c1ccc(NC(=O)c2ccco2)cc1,1.7,1.6,-12.6,-11.9,44.8*
CCc1ccc(NCc2cccn2-c2nnc(N3CCCCCC3)s2)cc1,nt,nt,8.9,nt,nt
COc1ccc(OCCn2nnc3sc4c(c3c2=O)CCC(C(C)(C)C)C4)cc1 (stereo not drawn),-0.7,nt,2.4,nt,nt
COCCSc1ccccc1C(=O)N1CCN(c2ccccc2OC)CC1,2.1,-2.4,3.7,0.2,38.1*
CN(C)CC/C=C1\c2ccccc2Sc2cc(F)c(Cl)cc21,nt,-5.0,nt,-17.4,nt
CNC(=S)N1N=C(c2ccc(OC)cc2)CC1c1ccccc1Cl (stereo not drawn),-0.1,-1.8,7.4,0.7,33.5*
CC1=C(n2nnc([N+](=O)[O-])n2)C(c2cccnc2)C(C#N)=C(N)O1 (stereo not drawn),1.3,?,6.2,110.3*,-3.9
COc1ccc2nc(NC(=O)c3cc(=O)c4cc(C)cc(C)c4o3)sc2c1,0.1,nt,-3.4,nt,nt
O=C(CSCc1ccccc1Cl)NN=C1CCCCCC1,0.5,0.7,4.4,13.5,38.4*
